The text below walks through data of ChEMBL document CHEMBL4513216, “Probing the Open Global Health Chemical Diversity Library for Multistage-Active Starting Points for Next-Generation Antimalarials” (ACS Infect Dis, 2020).

The whole screen tested about 69,000 compounds, of which about 8,600 (12%) showed an effect of 50% or more. The full list was thinned out, with strong results kept by preference.

For this assay, the system named is Plasmodium berghei. The assay can be described thus: Screen against P. berghei liver stage (PbLuc), transformed with Luciferase, at 10uM. Format: functional, HepG2. The settings on record: tested at 10 uM.
As to `N#CCCNC(=O)CN1CC(n2cccn2)C1`, the INHIBITION came to 53%.
The value for `CC(C)S(=O)(=O)N1CCN(C(=O)c2cnn(C)c2Cl)CC1` was 19.845%; that for `Cc1cccc(CN2CCOC3(COCCN(CCN(C)C)C3)C2)n1` (stereo not drawn) was 48.4%; that for `FC(F)(F)COCCN1CCc2cncnc2C1` was 64%.
As to `CCOCC(=O)NS(=O)(=O)c1ccc(F)cc1C(F)(F)F`, the INHIBITION is listed as 0.0944%.
The result for `Cn1cc(CN2CCC3(CCCN3S(C)(=O)=O)CC2)cn1` reads 53.5%.
Turning to `Cc1csc(NC(=O)CN(C)CC2CCCN2c2cccnn2)n1` (stereo not drawn), the INHIBITION is given as 48.5%.
In the case of `Cc1ccc(C(=O)N(Cc2ccc(F)cc2)C2CC2)c(=O)[nH]1`, the INHIBITION is listed as -37.8%.
With `CS(=O)(=O)c1ccc(CNC2CCCN(c3cccnn3)C2)cc1` (stereo not drawn), the INHIBITION is given as 39.5%.
For `CCn1cc(NC(=O)NCC(O)c2ccccc2)cn1` (stereo not drawn), the INHIBITION is -30.4%.
With `N#Cc1ccc(Cl)cc1NCC1CC1`, the INHIBITION was 47.7%.
With `O=c1[nH]nc2c(S(=O)(=O)N3CCCCC3)cccn12`, the INHIBITION was 51%.
With `O=C(NC1CCC1)C1=NOC2(CCN(Cc3ccc(F)cc3)C2)C1` (stereo not drawn), the INHIBITION is on record as 64.9%.
In the case of `OCCNc1cc(N2CCN(Cc3ccccc3)C(CCO)C2)ncn1` (stereo not drawn), the INHIBITION is given as -11.8%.
For `Cc1cnc(CCNc2cccc(CC3CCCNC3)n2)s1` (stereo not drawn), the INHIBITION stood at 41.5%.
Take `O=C1CCC(CCC(=O)N2CCC2c2cccs2)=NN1` (stereo not drawn): the INHIBITION was 11.2%.
As for `Cc1ccc(N2CCCC(N(C)Cc3nc(C)c(C)o3)C2)nn1` (stereo not drawn), the INHIBITION is on record as 40.9%.
Consider `Cc1ccc(NCc2cn3c(n2)CN(Cc2ccoc2)CC3)nn1`, for which the INHIBITION is on record as 26.5%.
The result for `CC(C)(C)n1ncc(NCC(O)c2ccc(F)c(F)c2)c(Cl)c1=O` (stereo not drawn) reads 84.5%.
The result for `Cc1csc(NC(=O)c2cnc(C3CCNCC3)cn2)n1` reads 24.4%.
The result for `CCn1nc(C)c2nc(C(C)C)nc(N3CCOCC3)c21` reads -38.8%.
As to `CCOCCN1CCN(Cc2nnc(C3CC3)o2)CC1CC` (stereo not drawn), the INHIBITION is reported as 0%.
The result for `O=C1CC(N(C(=O)COc2ccc(F)cc2F)C2CC2)C(=O)N1` (stereo not drawn) reads 0.472%.
In the case of `COc1ccc(CN2CCn3c(CO)nnc3C2)cc1CN1CCCC1`, the INHIBITION worked out at 44.8%.
Turning to `COc1ccccc1CNC(=O)CN(C)C(C)c1nccs1` (stereo not drawn), the INHIBITION is given as -45.6%.
On to `O=C(CCN1C(=O)CCC1=O)Nc1ccc(Cl)cc1`, for which the INHIBITION was determined as 67.2%.
Take `O=C1[C@H]2CN(S(=O)(=O)C3CC3)C[C@H]2CN1CC1CC1`: the INHIBITION is recorded as 3.69%.
With `COCCCNc1c(-c2ccccc2)c(=O)c1=O`, the INHIBITION worked out at 25.3%.
The result for `Cc1cccc(-c2cccc(CC3(C(=O)O)CCOCC3)c2)c1` reads 13.5%; that for `O=C(c1n[nH]cc1Cl)N1CCCC(n2nnc3cc(F)ccc32)C1` (stereo not drawn), 38.8%; that for `COc1nn(C)c2c1CCCN(C(=O)c1cscn1)C2`, 51.2%.
`COCCn1cc(CC(=O)Nc2c(C)nn(C)c2C)c2ccccc21`: the INHIBITION was determined as 37.8%.
The result for `Cc1ccc(N2CCCN(C(=O)CCCn3ccnc3C)CC2)nn1` reads 7.18%; that for `O=C(C1COc2ccccc2O1)N1Cc2cnn(CCO)c2C1` (stereo not drawn), 13.7%; that for `O=C(NCc1cccnc1)[C@@H]1C[C@H]2[C@H](CCN2c2ncccn2)O1`, 73%.
Take `CCNC(=O)NC(=O)CNc1cc(C#N)ccc1OCC`: the INHIBITION is reported as -9.76%.
With `Cc1ccnn1CCNC(=O)c1cnc(N(C)C)nc1`, the INHIBITION is on record as -43.452%.
On to `Cc1noc(C)c1CN1CCn2cc(CNC(=O)C3CCC3)nc2C1`, for which the INHIBITION was 45.2%.
Turning to `O=c1[nH]nc2nc(N3CCCC3)ccn12`, the INHIBITION was 19.8%.
For `Cc1cc(C)c2c(NCC3(O)CCCCC3)ncnc2n1`, the INHIBITION is listed as 36.6%.
On to `Cc1cc(NC(=O)CN(c2ccccc2)C(C)C)on1`, for which the INHIBITION is reported as 13%.
Take `Cc1csc(CCNC(=O)C2CCOC2)n1` (stereo not drawn): the INHIBITION worked out at 8.08%.
For `c1cnn(CC2CN(c3ncnc4sccc34)CCO2)c1` (stereo not drawn), the INHIBITION is listed as 45%.
Take `Cc1ccc2c(cnn2CCC(=O)NCc2csc(C3CC3)n2)c1`: the INHIBITION is given as 26.9%.
With `Cn1ccc(C(=O)NC2CCC23CCN(Cc2nccs2)CC3)c1` (stereo not drawn), the INHIBITION was found to be 38.2%.
In the case of `CSc1ccc(C2CC(=O)Nc3c2c(=O)[nH]n3C(C)C)cc1` (stereo not drawn), the INHIBITION worked out at 19.8%.
For `Cc1cccc(S(=O)(=O)N2CC[C@H]3CO[C@H](CN(C)C)[C@H]3C2)c1`, the INHIBITION is reported as -1.55%.
Take `Cc1ccc(CNC(=O)N2CCc3ccccc3C2CO)s1` (stereo not drawn): the INHIBITION worked out at 28.7%.
With `O=C(CCN1CCCCCC1c1ccco1)N1CCOCC1` (stereo not drawn), the INHIBITION is listed as 19.5%.
As for `Cc1ccc(N2CCc3c(CN(C)Cc4ccco4)cncc3C2)nn1`, the INHIBITION was -11.2%.
Turning to `CCC(C(=O)N(Cc1ccccc1OC)C1CC1)n1cccn1` (stereo not drawn), the INHIBITION is given as 61%.
Regarding `O=C(c1cnccn1)N1CCCC(Cc2ccccn2)C1` (stereo not drawn), the INHIBITION was 31.8%.
`NC(=O)C1CN(C(=O)c2ccc(F)cc2)CCN1CCc1ccccc1` (stereo not drawn): the INHIBITION is on record as 22%.
As for `CCN(C)c1ncnc2c1CCN(Cc1ccsc1)CC2`, the INHIBITION is given as -14.1%.
`COCC(C)(C#N)NC(=O)COc1ccccc1` (stereo not drawn): the INHIBITION worked out at 66.7%.
The value for `O=C(CCn1ccc2cc(Br)ccc21)/N=c1\[nH]nc(C2CCCO2)s1` (stereo not drawn) was 35.1%.
Turning to `CC(C)c1ncc2c(n1)CN(Cc1nc(-c3ccccn3)no1)CC2`, the INHIBITION was determined as 28.8%.
Turning to `CCc1nc(N2CCC3(CC2)[C@H](O)C[C@@H]3O)ncc1C`, the INHIBITION is reported as -50.8%.
On to `Cc1cccc(C2CCN(S(=O)(=O)c3cn(C)cn3)CC2)n1`, for which the INHIBITION is listed as -41.8%.
In the case of `CS(=O)(=O)N1CC[C@]2(C[C@H](Oc3ccccn3)CO2)C1`, the INHIBITION was -23.4%.
Regarding `Cc1cc(=O)n2c3c(cc(S(=O)(=O)NC4CC4)cc13)CCC2`, the INHIBITION is 49.45%.
`COC(=O)CC(NC(=O)c1cccc(N2CCCC2=O)c1)c1cccs1` (stereo not drawn): the INHIBITION is recorded as 62.8%.
Turning to `Cc1nc(CN2C[C@@H](CN3CCOCC3)[C@@H](CO)C2)c2ccccn12`, the INHIBITION amounted to 63.7%.
`Cn1cc(Br)c(=O)c(NS(=O)(=O)c2ccc3c(c2)CCC3)c1`: the INHIBITION came to 28.3%.
The value for `CN(C)c1ncccc1CNS(=O)(=O)c1ccccc1Cl` was -4.16%.
For the molecule `O=C(C1CC1)N1CCC2(COCc3cnc(N4CCOCC4)nc32)C1` (stereo not drawn), the INHIBITION is recorded as 60.1%.
Regarding `CC1CCCCN1CCNC(=O)NCc1ccc(C#N)cc1F` (stereo not drawn), the INHIBITION turned out to be 50.7%.
The result for `CC(NC(=O)N1CCC(c2ccccc2)CC1)c1nncn1C` (stereo not drawn) reads 13.3%; that for `Cc1csc2c(C3CCN(CCCOc4ccccc4)CC3)nc(C)n12`, 46.7%; that for `Cc1cnn(CC2CN(Cc3nc(C)c4ccccc4n3)CCO2)c1` (stereo not drawn), 35.3%.
The result for `CCS(=O)(=O)N1CC(c2nc(-c3cccs3)no2)C1` reads 9.41%.
As for `COc1coc(CN2CCCC(CCc3ccccc3F)C2)cc1=O` (stereo not drawn), the INHIBITION stood at 60.4%.
Take `CC(c1ccc(F)cc1)N1CCN(Cc2nccn2C)CC1` (stereo not drawn): the INHIBITION is 11.9%.
As for `Cc1cnc(N2Cc3nccn3CC(Cn3ncccc3=O)C2)nc1` (stereo not drawn), the INHIBITION was found to be 38.2%.
Take `CN(C)[C@@H]1CCN(C(=O)NC2CCCC2)[C@H]1Cc1cnn(C)c1`: the INHIBITION was 21%.
The result for `CCOCCc1nc(Cc2ccccc2)n[nH]1` reads 10.3%; that for `CC(O)CN1CCN(C(=O)c2cnn(-c3ccc(Cl)cc3)c2)CC1` (stereo not drawn), 16.6%; that for `Cc1cnn(C2CN(CC(=O)NCCCc3ccccc3)C2)c1`, 56.6%.
With `CCC(C)NC(=O)c1cc(S(=O)(=O)N(C)C)c(C)s1` (stereo not drawn), the INHIBITION is given as 19.5%.
`O=C(CSc1ccc2c(c1)OCCO2)NS(=O)(=O)c1ccccc1F`: the INHIBITION is 68.2%.
`COCCNC(=O)Nc1ccc(F)c(C(N)=O)c1`: the INHIBITION is given as 39.8%.
For `CCSc1ccc(C(=O)N2CCCCC2C(=O)N2CCCC2)cn1` (stereo not drawn), the INHIBITION is 20.4%.
Consider `Cc1[nH]ccc1C(=O)NCc1ncoc1C`, for which the INHIBITION was -17.3%.
As to `Cc1ccc(-c2nc(CNCC3CN(C)CCO3)co2)cc1` (stereo not drawn), the INHIBITION was -12.2%.
The value for `O=C(NCC(=O)N1CCCCC1)c1sccc1C1CC1` was 17.2%.
The value for `CCc1ncc(C(=O)N2CCCOC(Cn3cccn3)C2)cn1` (stereo not drawn) was 40.2%; that for `CCN(CC)C(=O)NC(C)c1ccc(Oc2cccnc2)c(F)c1` (stereo not drawn) was 36.3%; that for `O=C(NCc1ccc(F)cc1)NCC(O)(c1cccs1)C1CC1` (stereo not drawn) was -11.8%.
The result for `CN(c1nccc(-c2cnc3sccn3c2=O)n1)C1CCCCC1` reads 18.9%; that for `CC(NC(=O)Nc1cccnc1N1CCCC1)c1ccncc1` (stereo not drawn), 7.12%.
Consider `Cc1nn(C)c2nc(-c3ccccn3)nc(NCCCOC(C)C)c12`, for which the INHIBITION is on record as 5.46%.
Regarding `CC1COCCN1Cc1noc(C(C)(C)C)n1` (stereo not drawn), the INHIBITION came out at 38.7%.
As for `CCC(C)(CC(=O)OC)NCc1nc(C)no1` (stereo not drawn), the INHIBITION is listed as -50.8%.
Consider `COC(=O)[C@H](C)NC(=O)c1cc(-c2cccc(Cl)c2)no1`, for which the INHIBITION amounted to 3.16%.
The result for `CCn1nnc2c1C(COCCN(C)C)CN(S(C)(=O)=O)C2` (stereo not drawn) reads 43.8%; that for `O=C1CC(c2ccc(C(F)(F)F)cc2)c2c(n3ccsc3nc2=O)N1` (stereo not drawn), 17%.
Turning to `COc1cccc(-n2nnc(C(=O)N3CCN(C)CC3C)c2C)c1` (stereo not drawn), the INHIBITION is given as 68.3%.
Turning to `COCCN1C(=O)[C@@H]2CC[C@H]1CN(S(=O)(=O)c1ccc(C#N)cc1)C2`, the INHIBITION is 39.1%.
Take `Cc1noc([C@H]2C[C@@H]3CCN(c4nnc(C)s4)C[C@H]3O2)n1`: the INHIBITION was found to be 39.5%.
The value for `O=C(NS(=O)(=O)c1c(Cl)cccc1Cl)c1cccc2c1OCCO2` was 12.3%; that for `COCCC(=O)N1CCn2c(COCC3CC3)cnc2C1C` (stereo not drawn) was 51.2%.
In the case of `Cc1ccc(C(=O)NCCNCC2CNc3ccnn3C2)cc1F` (stereo not drawn), the INHIBITION was 59.3%.
With `CCOc1ccccc1CNC(=O)N1CCC(n2cncn2)CC1`, the INHIBITION was 63.5%.
